The values below come from the OligoGym collection.
Further: reference of the scale not given here.

The first assay addresses ZNF384. Put plainly: pooled miR-30 sensor sort-seq; sequence = guide strand. Particulars: shRNA.
On to TTGTGTTCTCGATCTGACCTGA, for which the sensor-assay potency score (higher = more potent) was found to be 0.373.

The sequence TTGATGAACATTGTGTTCTCGA yielded a sensor-assay potency score (higher = more potent) of 0.78.

Consider ATTTGTATGGTCTATCACCAGT, for which the sensor-assay potency score (higher = more potent) was -0.958.

For TTGAGCTTGAGCCTGGGCCTGG, the sensor-assay potency score (higher = more potent) is -0.952. The same measure, in the same setting: the figure for ATAAGGGTCATTCATCTCGGGC is -1.42. Still for that read-out and setting: the figure for TTGGACTCTGTGTCCATACTGA is -0.198; for ATCTTGTTGATGAACATTGTGT it is -0.823.

Another assay concerns the target ZNF428. Described as above. As to conditions: shRNA.
For ATATTCAGGATCGTCAGTGGTC, the sensor-assay potency score (higher = more potent) is -0.14. The same measure, in the same setting: the figure for TCATCTTCTTCCAAGCTGGCGT is -0.345; for TAAGACAACACAGACCGGCAGT it is 0.279; for TCATCATCTTCTTCCAAGCTGG it is -0.45.

TTCTAAGACAACACAGACCGGC had a sensor-assay potency score (higher = more potent) of 0.28.

Turning to TGAATCAGAGGAATGCTCGGGG, the sensor-assay potency score (higher = more potent) came to 0.32.

TCTGAGAGAGTGTATTCTGAAT displayed a sensor-assay potency score (higher = more potent) of -1.43. Still for that read-out and setting: as for TTCTTCCTCTTCGGAGTCCGGC, the figure is -1.03; as for TCTAAGACAACACAGACCGGCA, -0.807; as for TCACCTTGTAGCCAGGATCATA, -1.68. Still for that read-out and setting: the figure for TTCCTCTTCGGAGTCCGGCTCT is -0.361; for AGAGAGTGTATTCTGAATCAGA it is -1.95.

The next assay addresses ZNF471. The assay is described as above. Particulars: shRNA.
TACTCTTTGATGCTGAGTGAGT came in with a sensor-assay potency score (higher = more potent) of -0.705. The same measure, in the same setting: as for TTGATGTTGAGTAAGATTGGAA, the figure is -0.353; as for TGTGACATCTCTGATGTCGAGC, -0.679; as for TTTGCCAGTGTGACATCTCTGA, -0.159. On the same count and under the same terms, the figure for TAAACATCTCATGACTTCCCAT is -0.174; for TTAAGGATAACTTTCTTCTGAA it is -0.561. Same read-out and setting: as for TAACTTTCTTCTGAACGCCTTC, the figure is -0.31; as for TTTCTTGTGTTTTATTACCATA, -1.3; as for TTCTCCAACATCATACTCCTGT, 0.565.

In turn, TTCTCTGATGTACAGTACGGGA showed a sensor-assay potency score (higher = more potent) of -1.32.

A further assay deals with ZNF480. Described as above. As to conditions: shRNA.
Regarding TTCATCTGGAAATAGCTCCAGT, the sensor-assay potency score (higher = more potent) was 0.626.

TGAATTGTAACTAAAAACCTTG registered a sensor-assay potency score (higher = more potent) of -0.76. The same measure, in the same setting: as for TTTCAACTTGATTACATCCATT, the figure is -1.17; as for TTAGTGATAACTTGTGTCTGAA, -0.0434; as for TTTCTGATGTCGTACAAGGAGC, -1.17. In turn, TAACTTGTGTCTGAATGCCTTG yielded a sensor-assay potency score (higher = more potent) of -0.708. As to TTCTCTAAGGTGTACTTTCTGT, the sensor-assay potency score (higher = more potent) was -0.808. Still for that read-out and setting: the figure for TTGATGTTTAGTAAGGCTGGAA is -0.447; for TAATTGGTTTGTCTTCTGCATT it is -1.51; for TTGAATTGTAACTAAAAACCTT it is -0.157.
